Reference: PubChem BioAssay
Active and inactive are the calls of the source. Rule as the data show it: active = inhibition above about 31%; inactive = the rest.

test: reversal of MRP1-mediated doxorubicin resistance, pilot screen, H69AR cells, doxorubicin co-treatment (AID 601); conditions: H69AR cells, CellTiter-Glo, 72 h; compound alone cytotoxicity; at 10 µM

SMILES | viability
COc1ccc(C(=O)Nc2ccc(S(=O)(=O)Nc3onc(C)c3C)cc2)cc1 | 117%
O=C(O)CCN(CCC(=O)O)c1nnc(SCc2ccccc2)s1 | 93.6%
CS(=O)(=O)N(CC(=O)N1CCc2ccccc2C1)c1ccc2c(c1)OCO2 | 102%
C=CCSc1nnc(NC(=O)c2ccc(S(=O)(=O)NCC3CCCO3)cc2)s1 (configuration not stated) | 90.4%
OC(CCCN1CCC(O)(c2ccc(Cl)cc2)CC1)c1ccc(F)cc1 (configuration not stated) | 66.1%
COc1ccc(C(O)C(CN2CCOCC2)c2ccccc2)cc1F (configuration not stated) | 103%
C=CCn1c(SCC(=O)NCC2CCCO2)nc2scc(-c3ccco3)c2c1=O (configuration not stated) | 92.9%
Cc1ccc(C)c(CSc2nnc(CCN)o2)c1 | 71.2%
Cc1c(N=C2SCC(=O)N2c2c(C)n(C)n(-c3ccccc3)c2=O)c(=O)n(-c2ccccc2)n1C | 94.2%
COc1cc(C2N=C(c3ccccc3)NO2)cc(Br)c1O (configuration not stated) | 84.8%
CC1(C)Cc2c(sc3c2C2=NCCN2C=N3)CS1 | 105%
Cc1ccc(C(C(=O)NC2CCCCC2)N(C(=O)c2csnn2)C2CCCC2)o1 (configuration not stated) | 80.4%
Cc1cn2c(-c3ccncc3)nnc2s1 | 99.8%
CCOc1ccc(S(=O)(=O)Nc2ccc(Cl)cn2)c(C)c1C | 87.6%
CN(C)CCC(c1ccc(Br)cc1)c1ccccn1 (configuration not stated) | 102%
COc1ccc(C(c2nnnn2C2CCCC2)N2CCC(C)CC2)c(OC)c1 (configuration not stated) | 87.8%
COCCN(CCOC)C(=O)CCn1c(=O)oc2ccccc21 | 89%
CCOC(=O)c1sc2cccc(F)c2c1N | 88.1%
CC1=NN(c2ccccc2)C(=O)C1 | 94.5%
COc1nc(-c2ccc(Cl)cc2)ccc1-c1noc(-c2ccncc2)n1 | 82.4%

test: 384-well plate pilot, post-Golgi transport modulator project, inhibition of yeast transport mutant growth (AID 636); conditions: absorbance 615 nm, about 18 h, stronger effect = higher value

SMILES | inhibition
Cc1nnc(NC(=O)CCC(=O)N2CCC(C)CC2)s1 | -3.01% (inactive)
Cc1ccc(-c2ccc(=O)n(CC(=O)NCCCN3CCCCC3C)n2)cc1 (configuration not stated) | -0.39% (inactive)
O=C(CN1CCN(Cc2ccccc2)CC1)Nc1ccc(Cl)cn1 | -8.08% (inactive)
O=C(Nc1cccc(OCC(=O)N2CCOCC2)c1)C1CCCCC1 | -4.66% (inactive)
O=C(CN1CCN(c2ccccn2)CC1)N1c2ccccc2CCc2ccccc21 | -6.08% (inactive)
CCOc1ccc(NC(=O)C2CC(=O)N(CC)C(=Nc3ccc4c(c3)OCO4)S2)cc1 (configuration not stated) | -2.84% (inactive)
CNC(=O)NCCN1CCCC1=O | -5% (inactive)
CCCNC(=O)c1cc(S(=O)(=O)N2CCc3ccccc32)ccc1F | -6.13% (inactive)
Cc1cc(NC(=O)c2cnn3c(C(F)F)cc(C4CC4)nc23)no1 | -1.43% (inactive)
CCOC(=O)Cc1csc(/C(=N/O)C(N)=O)n1 | -1.82% (inactive)
O=C(COC(=O)c1cccc(S(=O)(=O)N2CCc3ccccc32)c1)NC1CCS(=O)(=O)C1 (configuration not stated) | -4.05% (inactive)
CN1[C@@H](CC(=O)c2ccccc2)CCC[C@H]1C[C@H](O)c1ccccc1 | 1.95% (inactive)
O=C(CSc1n[nH]c(=O)[nH]c1=O)c1ccccc1 | -2.4% (inactive)
CC(O)Cn1cnc2c1c(=O)n(C)c(=O)n2C (configuration not stated) | -1.04% (inactive)
O=C(CNCC1CCCO1)Nc1ccccc1-n1cccc1 (configuration not stated) | -8.38% (inactive)
COc1cccc(N2CCN(CC(=O)c3c[nH]c4ccc(OC)cc34)CC2C)c1 (configuration not stated) | -5.33% (inactive)
COC(=O)c1c(NC(=O)CCc2ccc(C)o2)sc(C)c1C | -2.4% (inactive)
O=C(COC(=O)c1cc(S(=O)(=O)N2CCOCC2)cs1)c1ccccc1 | -3.64% (inactive)
Cc1ccc(S(=O)(=O)NCC(=O)OCN2C(=O)c3ccccc3C2=O)cc1 | -2.73% (inactive)
COc1ccc(C(=O)Nc2ccc(S(=O)(=O)Nc3onc(C)c3C)cc2)cc1 | -2.03% (inactive)
O=C(O)CCN(CCC(=O)O)c1nnc(SCc2ccccc2)s1 | -6.16% (inactive)
CS(=O)(=O)N(CC(=O)N1CCc2ccccc2C1)c1ccc2c(c1)OCO2 | -1.04% (inactive)
C=CCSc1nnc(NC(=O)c2ccc(S(=O)(=O)NCC3CCCO3)cc2)s1 (configuration not stated) | -3.84% (inactive)
OC(CCCN1CCC(O)(c2ccc(Cl)cc2)CC1)c1ccc(F)cc1 (configuration not stated) | 2.47% (inactive)
COc1ccc(C(O)C(CN2CCOCC2)c2ccccc2)cc1F (configuration not stated) | -0.26% (inactive)
C=CCn1c(SCC(=O)NCC2CCCO2)nc2scc(-c3ccco3)c2c1=O (configuration not stated) | -3.84% (inactive)
Cc1ccc(C)c(CSc2nnc(CCN)o2)c1 | -7.67% (inactive)
